Our source for the growth values is PubChem BioAssay (NCI).

Compounds without any hit were thinned out: in the full panel of roughly 83,000, 20% have a hit.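 A percent growth of 40 corresponds to 60% growth inhibition; 0 means no net growth; -100 means all cells died. Active threshold: below 10.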 Unmarked numbers belong to inactive results. Calls of active or inactive are those of the source.

Experiment in all cases: NCI-60 one-dose screen, 48 h (100 = growth as untreated, 0 = no growth, -100 = all killed)
Settings in all cases: 10 µM unless noted

Assay [1] relates to HCT-15 colon.
In assay [2] the test system is HT29 colon.
In assay [3] the test system is SNB-75 CNS.
Assay [4] relates to SNB-19 CNS.
In assay [5] the test system is U251 CNS.
Assay [6] deals with PC-3 prostate.
Assay [7] has as its system SK-MEL-5 melanoma.
For assay [8], the system named is UACC-62 melanoma.
Assay [9] has as its system LOX IMVI melanoma.
Assay [10] relates to SK-MEL-28 melanoma.

Take `c1c[nH]c(CNC2CCCCC2)c1`: the growth in assay [1] is 104%; in assay [2], 105%; in assay [3], 108%; in [4] it was 119%; in [5] it was 102%; in assay [6], 81.6%. Also, the growth in [7] is 118%; in [8], 110%; in assay [9] it was 89.7%; in assay [10] it was 120%.

On to `CN1CCN(CCCOc2ccc3nc(Nc4ccc(F)c(F)c4)ccc3c2)CC1`, for which the growth in [1] is -29.3% (active); in assay [2] it was -36.2% (active); in [3] it was 24.3%; in assay [4] it was 26.5%; in [5] it was 13.7%; in assay [6], 22.5%. In addition, the growth in assay [7] was -6.85% (active); in assay [8], -67.1% (active); in assay [9], -89.5% (active); in assay [10], -67.4% (active).

On to `O=C(c1ccc(Nc2nccc(NCCCCNc3ccnc4cc(Cl)ccc34)n2)cc1)N1CCCCC1`, for which the growth in assay [1] is 11.2%; in [2] it was -11.3% (active); in assay [3] it was -23.5% (active); in [4], 24.7%; in assay [5], -31.6% (active); in assay [6] it was 28.7%. The growth in assay [7] was -92.3% (active); in [8], -23% (active); in assay [9], -83.2% (active); in [10], -52.5% (active).

With `Cc1cccc(NC(=O)N/C(N)=N/c2nc(C)c(C)s2)c1`, the growth in assay [1] was 22.2%; in [2], 18.9%; in [3] it was -3.93% (active); in [4], 65.4%; in assay [5], 45%; in [6], 62%. The growth was 59.2% in assay [7], 49.1% in assay [8], 42.7% in [9] and 60.7% in assay [10].

On to `COc1ccc(-c2cc(-c3cc(OC)c(OC)c(OC)c3)c(C#N)c(N3CCOCC3)n2)cc1O`, for which the growth in [1] was 23.5%; in assay [2], 108%; in assay [3], 30.1%; in [4], 52.3%; in [5], 51.1%; in [6], 38.9%. The growth in [7] is 60.8%; in assay [8], 89.9%; in assay [9], 13.7%; in [10], 60%.

In the case of `NC(N)=NN=C(c1ccccc1)c1ccccc1`, the growth in assay [1] is 30.9%; in assay [2], 11.7%; in assay [3], -7.05% (active); in assay [4], 47%; in assay [5], 32.1%; in [6], 23.8%. Further, the growth in assay [7] was 3.67% (active); in assay [8], 54.8%; in assay [9], 30.8%; in assay [10], 43.1%.

Regarding `C=C1C(=O)O[C@H]2[C@H]1CC/C(COC(=O)C(=O)c1cn(C)c3ccc(OC)cc13)=C\CC[C@@]1(C)O[C@@H]21`, the growth in assay [1] is -53.1% (active); in [2], -52.7% (active); in assay [3], -76.7% (active); in [4], -13.8% (active); in assay [5], -92.5% (active); in assay [6], -59.2% (active). Besides, the growth in assay [7] was -100% (active); in [8] it was -84.8% (active); in assay [9], -88.5% (active); in assay [10], -65.3% (active).

Consider `O=c1cc(C2NNC(=S)N2)c2ccc3ccccc3c2o1` (stereo not given), for which the growth in assay [1] was 98.1%; in assay [2], 100%; in [3], 105%; in assay [4], 93.2%; in assay [5] it was 96.8%; in assay [6], 85.2%. For the same compound, the growth in [7] is 96.8%; in assay [8], 86.3%; in [9], 87.5%; in [10] it was 114%.

Consider `Cc1ccc2nc(NC(=O)CSc3nc(Nc4ccc([N+](=O)[O-])cc4)c(C#N)c(-c4ccccc4)n3)sc2c1`, for which the growth in [1] is 93.6%; in assay [2] it was 96.7%; in assay [3] it was 85.6%; in assay [4], 93.9%; in [5], 93.2%; in assay [6], 93.8%. The growth was 98% in assay [7], 86% in assay [8], 96.7% in assay [9] and 109% in [10].

Regarding `COc1ccc(-c2nc(SCCC(C)C)nc(N/N=C\c3cccc([N+](=O)[O-])c3)c2C#N)cc1`, the growth in [1] is 38.7%; in [2], 30.3%; in [3], -14% (active); in assay [4] it was 45.1%; in assay [5] it was 8.23% (active); in assay [6], 40.5%. Further, the growth in [7] is 71.1%; in assay [8], 67.5%; in assay [9], 18.8%; in assay [10] it was 67.5%.

As to `O=C(Nc1cccc(C(F)(F)F)c1)Nc1cccc(C(F)(F)F)c1`, the growth in assay [1] was 10.7%; in assay [2], 3.56% (active); in [3], 11.1%; in [4], 10.7%; in assay [5], -15.3% (active); in assay [6] it was 6.31% (active). Also, the growth in assay [7] was -72.5% (active); in [8] it was 10.6%; in assay [9] it was 8.64% (active); in [10] it was 26.8%.

Regarding `c1ccc2c(c1)nc(CN1CCOCC1)n1cc(N3CCCC3)nc21`, the growth in assay [1] was 97.3%; in [2], 111%; in assay [3], 89.7%; in assay [4] it was 102%; in [5], 102%; in [6], 82.1%. For the same compound, the growth in assay [7] is 98%; in assay [8], 100%; in assay [9], 102%; in [10], 118%.

On to `COc1cc(/C=N/n2c(CN3CCOCC3)nc3ccccc3c2=O)cc(OC)c1OC`, for which the growth is 106% in assay [1]; 103% in [2]; 94.4% in [3]; 95.7% in assay [4]; 98.7% in assay [5]; 101% in assay [6]. Further, the growth in [7] is 101%; in assay [8] it was 97.6%; in assay [9], 100%; in assay [10], 99.3%.

As for `COc1ccc2[nH]c(O)c(/C=c3/cc4c(c(-c5cc(OC)c(OC)c(OC)c5)n3)=Nc3ccccc3-4)c2c1`, the growth in [1] is 46.8%; in assay [2], 35%; in [3], 78.8%; in [4] it was 84.4%; in assay [5], 61.4%; in assay [6], 44.7%. Further, the growth in [7] was 52.2%; in assay [8], 80.7%; in assay [9] it was 64.8%; in [10] it was 83.1%.

For the compound `CC(C)=C[C@@H]1c2c(c3ccccc3n(C)c2=O)O[C@H]2c3c(c4ccccc4n(C)c3=O)OC(C)(C)[C@@H]12`, the growth in assay [1] is 65.4%; in assay [2] it was 77.9%; in assay [3], 60.6%; in [4], 99.2%; in assay [5] it was 84.5%; in [6] it was 6.54% (active). In addition, the growth in assay [7] is 61.5%; in assay [8] it was 65.6%; in assay [9], 67%; in assay [10], 104%.
